Experimental data reported in PubChem BioAssay (NCATS).
Inconclusive results are not listed. Unless noted, the call rests on the fitted dose curve; in most records, active means well fitted curve in either direction with a large enough effect (not every such curve was filed as active); inconclusive means small, poorly fitted or top-dose-only effect, or another doubt; inactive means flat fitted curve, though single readings scatter.

Columns and labels:
[1] = AP1 Signaling Pathway (AID 357); conditions: ME-180 AP-1-bla reporter, EGF-induced, beta-lactamase ratio, 5 h; at 17.2 µM (top of the series) unless noted;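 further: ME-180 reporter cells stimulated with EGF at its EC50 level; on the % scale 0 is the no-effect control and ±100 the full control effect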
Method in brief: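 Modulation of EGF-driven AP-1 transcription was assessed with a beta-lactamase reporter in ME-180 cells. Compound and EC50 EGF were co-incubated 5 hours at 37 °C before 2.5-hour CCF4 loading at room temperature and dual-emission reading.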

[2] = NFAT Signaling Pathway (AID 444); conditions: Jurkat NFAT-bla M1, carbachol, beta-lactamase ratio, 5 h; at 17.2 µM (top of the series) unless noted;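 further: carbachol stimulus at about its EC50 of 1 µM final; on the % scale 0 is the no-effect control and ±100 the full control effect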
Method in brief: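 Read-out: CCF4 FRET ratio (460 nm/530 nm) after 1 h RT dye loading, used for %activity and AC50 from titration series. Cells: Jurkat NFAT-β-lactamase/M1 line, treated with compound plus 1 uM carbachol for 5 h, 37 °C.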

[3] = Stat Signaling Pathway (AID 446); conditions: ME-180 (cervical carcinoma) SIE beta-lactamase reporter, IL-6 stimulated, 5 h; at 17.2 µM (top of the series) unless noted;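 further: ME-180 cervical cancer cells given 40 pM IL-6 alongside compound; SIE-controlled beta-lactamase reporter measured as 460/530 nm FRET emission ratio; on the % scale 0 is the no-effect control and ±100 the full control effect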
Method in brief: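 Compound effects on IL-6-induced STAT reporter activity were measured in ME-180 cells. After overnight culture, cells were co-treated with 40 pM IL-6 for 5 hrs before beta-lactamase substrate loading at room temperature.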

[4] = molecular target: Glucocorticoid receptor (Homo sapiens) (UniProt P04150); test: GR-GFP Redistribution (AID 450;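 active means compounds whose dose series gives a full or clear partial fitted curve of increased nuclear translocation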; further: potency means the concentration at half of the fitted maximal effect); conditions: U2OS GR-GFP nuclear translocation, laser cytometry, 2 h; series mostly up to 20.6 µM
Sequence of Glucocorticoid receptor (Homo sapiens) (P04150 whole entry, looked up): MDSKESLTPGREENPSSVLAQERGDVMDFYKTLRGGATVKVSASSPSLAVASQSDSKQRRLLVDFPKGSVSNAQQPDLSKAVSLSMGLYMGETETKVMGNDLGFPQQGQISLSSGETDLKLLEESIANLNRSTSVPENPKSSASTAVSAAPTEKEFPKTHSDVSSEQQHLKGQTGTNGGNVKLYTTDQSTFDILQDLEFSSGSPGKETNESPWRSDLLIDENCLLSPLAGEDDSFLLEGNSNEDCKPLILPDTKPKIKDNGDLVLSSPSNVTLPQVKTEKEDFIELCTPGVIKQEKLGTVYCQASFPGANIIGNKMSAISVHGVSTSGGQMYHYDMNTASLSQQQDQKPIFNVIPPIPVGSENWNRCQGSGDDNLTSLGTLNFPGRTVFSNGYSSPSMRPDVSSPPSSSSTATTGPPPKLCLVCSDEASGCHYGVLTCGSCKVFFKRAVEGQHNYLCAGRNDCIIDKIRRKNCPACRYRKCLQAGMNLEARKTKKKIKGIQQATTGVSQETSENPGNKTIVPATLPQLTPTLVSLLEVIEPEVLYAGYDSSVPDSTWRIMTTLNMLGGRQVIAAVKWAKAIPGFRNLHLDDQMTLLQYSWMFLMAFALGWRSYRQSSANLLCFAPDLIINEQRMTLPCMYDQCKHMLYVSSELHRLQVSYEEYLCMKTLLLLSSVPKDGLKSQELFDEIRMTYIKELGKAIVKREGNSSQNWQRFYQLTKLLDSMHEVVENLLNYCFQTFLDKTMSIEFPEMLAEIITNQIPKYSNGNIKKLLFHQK

CCCOc1ccc(-c2nnc(N)s2)cc1
inactive: activity change, negative = inhibition [1] 9.15% | activity change, negative = inhibition [2] 2.03% | activity, negative = inhibition [3] 5.95% | Potency [4] > 20.6 µM

CC1(C)Cc2c(C#N)c(SCCC#N)nc(N3CCOCC3)c2CS1
inactive: activity change, negative = inhibition [1] -12.8% | activity change, negative = inhibition [2] 3.6% | activity, negative = inhibition [3] -3.44% | Potency [4] > 20.6 µM

O=c1cc(NCc2ccccc2)nc2n1CCCS2
inactive: activity change, negative = inhibition [1] 5.41% | activity change, negative = inhibition [2] 19% | activity, negative = inhibition [3] -19.7% | Potency [4] > 20.6 µM

CCN(CC)CCN1C(=O)C(=O)/C(=C(/O)c2ccc(OC(C)C)cc2)C1c1ccncc1 (stereo not drawn)
inactive: activity change, negative = inhibition [1] -12% | activity change, negative = inhibition [2] 0.331% | activity, negative = inhibition [3] -2.31% | Potency [4] > 20.6 µM

CCCCNc1nc2c(c(=O)n(C)c(=O)n2C)n1Cc1cccc(OC)c1
inactive: activity change, negative = inhibition [1] -11.7% | activity change, negative = inhibition [2] 2.13% | activity, negative = inhibition [3] -17% | Potency [4] > 20.6 µM

CC(C)CCOc1ccc(Cl)cc1CN1CCOCC1
inactive: activity change, negative = inhibition [1] 26.6% | activity change, negative = inhibition [2] 5.23% | activity, negative = inhibition [3] 9.43% | Potency [4] > 20.6 µM

CCOC(=O)CC1=NC(=O)CS1
inactive: activity change, negative = inhibition [1] 2.69% | activity change, negative = inhibition [2] 0.359% | activity, negative = inhibition [3] 4.4% | Potency [4] > 20.6 µM

Cc1ccc(N(CN2C(=O)C3CC=CCC3C2=O)C(=O)c2ccco2)cc1Cl (stereo not drawn)
inactive: activity change, negative = inhibition [1] -4.76% | activity change, negative = inhibition [2] 9.09% | activity, negative = inhibition [3] -11% | Potency [4] > 20.6 µM

COC(=O)c1[nH]c2ccc(Cl)cc2c1NC(=O)C1CC1
inactive: activity change, negative = inhibition [1] -4.32% | activity change, negative = inhibition [2] -26.4% | activity, negative = inhibition [3] 1.62% | Potency [4] > 20.6 µM

CC(Sc1nc(N2CCCCC2)c2c(c1C#N)CCCC2)C(=O)O (stereo not drawn)
inactive: activity change, negative = inhibition [1] -9.35% | activity change, negative = inhibition [2] -2.56% | activity, negative = inhibition [3] -20.5% | Potency [4] > 20.6 µM

Cn1c(OCc2ccc3c(c2)OCO3)nc2c1c(=O)n(Cc1cccc(Cl)c1)c(=O)n2C
inactive: activity change, negative = inhibition [1] -15.5% | activity change, negative = inhibition [2] 1.55% | activity, negative = inhibition [3] -6.64% | Potency [4] > 20.6 µM

COC(=O)c1ccc(C2/C(=C(\O)c3ccc4c(c3)OCCO4)C(=O)C(=O)N2CCCN(C)C)cc1 (stereo not drawn)
inactive: activity change, negative = inhibition [1] 10.1% | activity change, negative = inhibition [2] 5.87% | activity, negative = inhibition [3] -5.8% | Potency [4] > 20.6 µM

COc1ccccc1C(=O)N1CCCC1(C#N)c1ccccc1 (stereo not drawn)
inactive: activity change, negative = inhibition [1] -10.1% | activity change, negative = inhibition [2] -0.126% | activity, negative = inhibition [3] -2.09% | Potency [4] > 20.6 µM

c1ccc(-n2ncc3c(N4CCCC4)ncnc32)cc1
inactive: activity change, negative = inhibition [1] -17.5% | activity change, negative = inhibition [2] 14.9% | activity, negative = inhibition [3] -6.73% | Potency [4] > 20.6 µM

C=C(c1ccc(OCCO)cc1)c1ccc(OCCO)cc1
inactive: activity change, negative = inhibition [1] -5.64% | activity change, negative = inhibition [2] -1.3% | activity, negative = inhibition [3] -3.23% | Potency [4] > 20.6 µM

CCCCc1nc2sc3c(c2c(=O)[nH]1)CCC3
inactive: activity change, negative = inhibition [1] -16.9% | activity change, negative = inhibition [2] -7.93% | activity, negative = inhibition [3] -2.54% | Potency [4] > 20.6 µM

CCOc1ccc(/C(O)=C2/C(=O)C(=O)N(CCN(CC)CC)C2c2ccco2)cc1 (stereo not drawn)
inactive: activity change, negative = inhibition [1] -1.27% | activity change, negative = inhibition [2] -3.29% | activity, negative = inhibition [3] 6.33% | Potency [4] > 20.6 µM
